From PubChem BioAssay
Many of the other results were omitted from the sample, so hits are more common in it than they were.
Tg IFNy HTS – blocks Toxoplasma gondii growth in the presence of IFN-gamma. Toxoplasma gondii growth in IFN-gamma-treated host cells; hits give low values. activity change, negative = inhibition, % (concentration not given with the values). actives 3.8% (n = 69,000); in the data active means activity change below about -70%, passing the limit was not always enough;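 further: host cells are HeLa cells infected with Toxoplasma gondii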
Numbers without * were called inactive; i = inactive; ! = not confirmed by another sample.

SMILES	Tg IFNy HTS
Cc1ccc(C(=O)Nc2ccc(-c3nc(Cn4cccn4)c(C)o3)cc2)c(C)c1	-58.8
CCn1cnc2cc(NC(=O)C(C)N3C(=O)C4C5C=CC(C5)C4C3=O)ccc21 (stereo not drawn)	19.4
CCOc1ccc(CCNC(=O)c2nc(N3CCCC3)c3ccccc3n2)cc1OCC	-62.7
Cc1ccc(-n2cc(CN(C)Cc3cn(C)nc3C)c(-c3ccc(F)cc3)n2)cc1	-8.3
COc1ccc2c(c1)NC1(CCN(C(=O)NC3CCCCC3)CC1)c1cccn1-2	173.8
COc1ccccc1N1CCN(C(=O)C(C)Oc2ccnc3c(C)ccc(C)c23)CC1 (stereo not drawn)	6.3
Cc1ccc(Nc2ncc(C(=O)N(C)Cc3nnc(-c4ccccc4)o3)c(C)n2)cc1	-11.8
Cc1cc(C)cc(NC(=O)Nc2ccc(-c3nc(-c4ccccc4)co3)cc2)c1	16.8
CCN1C(=O)[C@@H]2CN(CC(C)C)C[C@@H]2C12CCN(C(=O)c1ccno1)CC2	-40.8
CCn1c(-c2cc(NC(=O)c3cncc(Br)c3)n[nH]2)cc2cc(OC)ccc21	37.4
Oc1c(Cl)c2nc3ccccc3nc2c2ccccc12	-104.7*
Cc1ccc(S(=O)(=O)N2[C@@H]3CNC[C@H]2C3c2ccc(/C=C/c3ccccc3)cc2)cc1 (stereo partly drawn)	-43.9
COc1cc2ncnc(Nc3ccc(F)c(Cl)c3)c2cc1OCCCN1CCOCC1	5.7
CN1CCCN(Cc2cnc3c(-c4ccccc4)cnn3c2)CC1	11.4
Cc1nc(-c2cn(C(C)C)c3ncccc23)sc1C(=O)N1CCCCC1C (stereo not drawn)	-105.7*
CCc1ncc2c(n1)CN(C(=O)c1cc(=O)n(C)c3ccccc13)C2	7.7
C[C@@H]1CN([C@H](C)CO)C(=O)c2cc(C#CC3(O)CCCC3)cnc2O[C@H]1CN(C)S(=O)(=O)c1cccc(F)c1	i
CCOC(=O)c1ccc2nc(NC(=O)COC(=O)c3nn(C)cc3Cl)sc2c1	37.0
CCOC(=O)C1=C(C)NC(C)=C(C(=O)OC)C1c1cccc([N+](=O)[O-])c1 (stereo not drawn)	-1.7
CO[C@H]1COC[C@@H]1n1cnc(-c2ccccc2)c1-c1ccc2occc2c1	-77.8*
Cc1cc(C)c(NC(=O)CN2C(=O)CCc3cc(S(=O)(=O)N4CCCCC4C)ccc32)c(C)c1 (stereo not drawn)	-42.6
O=C(c1ccc(Cl)cc1)c1ccc2c(c1)CCCCO2	341.5
COc1ccc(C(=O)N(Cc2cccc(F)c2)C2(C(=O)NCc3ccccc3)CCN(C(C)=O)CC2)cc1	-53.4
c1ccn2cc(CN3CCSCC3)nc2c1	16.0
CN(C)C1CCCN(C(=O)CCc2nc(-c3ccco3)no2)CC1 (stereo not drawn)	3.9
SMILES	Tg IFNy HTS
CC(=O)OC1C(=O)C2(C)C(O)CC3OCC3(OC(C)=O)C2C(OC(=O)c2ccccc2)C2(O)CC(OC(=O)C(O)C(NC(=O)c3ccccc3)c3ccccc3)C(C)=C1C2(C)C (stereo not drawn)	-87.5*
O=C1CN(CC(=O)N2CCCCC2CCN2CCOCC2)CCN1 (stereo not drawn)	3.6
Clc1ccc(C(Cn2ccnc2)OCc2csc3c(Cl)cccc23)c(Cl)c1 (stereo not drawn)	-79.2*
Cc1ccc(-c2coc(-c3ccc(NC(=O)NC4CCCC4)cc3)n2)c(C)c1	20.1
Cc1cc2cc(NC(=O)CN3C(=O)NC(C)(c4ccccc4)C3=O)cc(Cl)c2o1 (stereo not drawn)	-77.2*
CSc1nn(-c2c(Cl)cc(C(F)(F)F)cc2Cl)c(N)c1C#N	-100.6*
O=C(Nc1ccc(Cl)cc1)OCc1cccc(COC(=O)Nc2ccc(Cl)cc2)n1	-98.5*
O=C(c1ccc(Br)cc1)N1CCc2c([nH]c3ccccc23)C1c1ccccc1 (stereo not drawn)	-47.7
Cn1ncc2c3ccccc3n(CC(=O)N3CCN(c4ccccn4)CC3)c2c1=O	135.9
CC(NC(=O)Cc1ccccc1F)c1nc2cccnc2n1C(C)C (stereo not drawn)	2.5
Cn1c(=O)c2nc3ccccc3nc2n(C)c1=O	-13.4
CC(C)CN1CCc2cc(C(=O)N3CCCC3)c(N(C)C)nc2CC1	1.2
Cc1ccc(S(=O)(=O)Nc2ccc3c(c2)C(=O)N([C@@H](C)CO)C[C@@H](C)[C@@H](CN(C)Cc2ccc(C(F)(F)F)cc2)O3)cc1	-16.5
COc1ccc(Oc2ccc(NC(=O)C3C4CC5OC(=O)C3C5C4)cc2)cc1 (stereo not drawn)	-6.7
O=C(COc1ccccc1)N1CCC2(CC1)Nc1cc(F)ccc1-n1cccc12	51.8
O=S1(=O)c2ccccc2O[C@H]2CCN(Cc3cccc(Cl)c3)CC[C@H]2N1CC1CC1	-14.6
Cn1cc(CN2CCC3(CC2)CN(C(=O)c2cccnc2)CCO3)cn1	1.0
Clc1ccc(-c2nc(N3CCC(Cc4ccccc4)CC3)c3ccccc3n2)cc1	27.4
c1csc(-c2nc(N3CCCCC3)no2)c1	20.7
Cc1ccc(CN2C[C@H]3[C@@H](C(=O)NC4CCC4)CCS(=O)(=O)[C@H]3C2)cc1	-41.1
Fc1ccc(CN2CCC3(CC2)CC(c2cccnc2)CO3)cc1 (stereo not drawn)	-8.3
CN(C)CC(=O)N1Cc2nnn(C)c2C(COCc2ccccc2)C1 (stereo not drawn)	2.7
CCN1CCN(Cc2ccc(NC(=O)CN3C(=O)CCc4cc(Br)ccc43)cc2)CC1	-92.3*
COc1ccc(C2NC(=S)NC3=C2CCc2ccccc23)cc1 (stereo not drawn)	89.1
O=C(c1ccccc1)N1CCc2c([nH]c3ccccc23)C1c1cccnc1 (stereo not drawn)	84.6
SMILES	Tg IFNy HTS
CO[C@H]1CN(C)C(=O)c2cc(NC(=O)c3ccc(Oc4ccccc4)cc3)ccc2OC[C@H](C)NC[C@@H]1C	-91.9*
COCc1nc(NCc2cnc(C)cn2)c2cnn(C)c2n1	4.2
COc1ccccc1-n1cc(-c2ccnc(NCCc3cnccn3)n2)cn1	-27.6
Cc1ccc(NC(=O)CN2C(=O)CCc3cc(S(=O)(=O)N4CCCC4)ccc32)cc1	38.1
CCC1(CC)CN(c2ccnc(C(=O)NCCOC)c2)CCO1	9.3
Cc1ncc(-c2ccc3c(c2)OCO3)c(-c2cccnc2)n1	0.8
O=C(CCOc1ccccc1)N1CCCCC1c1ccn[nH]1 (stereo not drawn)	12.8
Cc1cc(C)n(CCN(C)Cc2cnn3cccnc23)n1	-1.4
CCOc1ccccc1-c1nc(Cn2ccn3nc(-c4ccc(F)cc4)cc3c2=O)c(C)o1	32.8
O=c1ccc(-c2nc3ccccc3[nH]2)c[nH]1	-51.5
CCn1c(C2CCN(C(=O)CC3C=CS(=O)(=O)C3)CC2)nn(C)c1=O (stereo not drawn)	11.8
CCN1c2cc(C)ccc2-n2cccc2C12CCN(S(=O)(=O)c1cccc(Cl)c1)CC2	-84.3*
CSc1sc(NC(=O)Nc2cccc(C(F)(F)F)c2)cc1C#N	-2.4
CC(=O)N1CCCC1c1nnn2cc(C3CC3)ccc12 (stereo not drawn)	-10.8
O=S(=O)(c1ccc(F)cc1)N1C[C@H]2[C@@H](c3ccccc31)[C@@H](CO)N2Cc1ccccc1Cl	-78.6*
CN(C)c1cc(C(=O)Nc2ccccc2OCC2CCCCO2)ccn1 (stereo not drawn)	-8.1
COc1ccc2c(c1)NC1(CCN(S(=O)(=O)c3c(C)cc(C)cc3C)CC1)c1cccn1-2	-34.8
Cc1ccc(-c2coc(-c3ccc(NC(=O)Nc4ccc(F)cc4F)cc3)n2)cc1	13.7
CCOC(=O)NC(Nc1cc(C)on1)(C(F)(F)F)C(F)(F)F	94.4
CC1=CC[C@@H]2CN(c3cncc(C(=O)N4CCCC4)n3)C[C@@H]2C1	0.2
O=C(Nc1cccc(Cl)c1)c1ccccn1	220.9
CCc1ccccc1NC(=O)C(=O)NCCc1csc(-c2ccc(C(F)(F)F)cc2)n1	-14.0
Cn1nc(C(F)(F)F)cc1-c1ccc(NC(=O)Nc2cccc(C(F)(F)F)c2)s1	-90.2*
COc1ccc(Cl)cc1NC(=O)Nc1cc(C)nc2ccccc12	-86.5*
Cc1ccc(SCCN(C)C(=O)CC2CCOCC2)cc1	1.9
